HCV inhibitor = inhibitors of hepatitis C virus infection. Potency, µM (top dose mostly 41.8 µM), for inactives: top-dose activity change, negative = inhibition, most hits filed as inhibitors. actives 3.4% (n = 340,000). Huh7.5.1 HCVcc-Cre infection, luciferase reporter, 44 h; note: potency is the fitted concentration of half-maximal effect
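Infectious HCVcc-Cre (~0.5 moi) was added to cells just after compound, with cells seeded 4 h earlier at 1,000 per well. Luciferase activity after 44 h culture reported infection; substrate was incubated 15 min at room temperature before reading.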
Sm TGR block = blocks Schistosoma mansoni thioredoxin glutathione reductase; purified TGR, DTNB reduction, TNB absorbance 405 nm; Potency, µM (highest dose often 114 µM), for inactives: top-dose activity change, negative = inhibition, actives largely listed as inhibitors; actives 3% (n = 360,000); note: potency is the fitted concentration of half-maximal effect; nearly all actives have a fitted effect of over 60% in size
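Kinetic colorimetric format: TGR-catalysed, NADPH-driven DTNB reduction monitored via TNB absorbance. Enzyme dispensed at 20 nM; compound exposure 15 min at room temperature before reaction start.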
HCMV antiviral = blocks human cytomegalovirus replication | actives 4.5% (n = 410,000) | AID 1259415 | HFF cells, HCMV-luciferase reporter, 72 h; hits give low values | activity change, negative = inhibition, % at 57.5 µM; in the data active = activity change below about -60%; inconclusive = no clear call, values can overlap the other calls; inactive = above about -39%
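Inhibition of viral replication was scored as loss of reporter luminescence in HFFs infected with HCMV-luciferase (MOI 1 PFU/cell) for 72 h; compounds tested at 2 doses, normalized to buffer and Salinomycin controls.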
VACV mCherry inh = inhibitors of vaccinia virus infection (mCherry reporter signal); Vaccinia virus mCherry reporter infection, fluorescence; Potency, µM (doses to about 36.5 µM), inactives show at the top dose activity change, negative = inhibition, most hits filed as inhibitors; actives 0.63% (n = 310,000); calls by dose curve; tested in A549 cells; note: potency is the fitted concentration of half-maximal effect; nearly all actives have a fitted effect of over 35% in size
VACV Venus inh = vaccinia inhibition (Venus reporter). Vaccinia virus Venus reporter expression, fluorescence. Potency, µM (top dose mostly 36.5 µM), for inactives: at the top dose activity change, negative = inhibition, most hits filed as inhibitors. actives 0.46% (n = 330,000). AID 720580; calls by dose curve; tested in A549 cells; note: potency is the fitted concentration of half-maximal effect; nearly all actives have a fitted effect of over 30% in size
FMDV antiviral = antivirals against foot and mouth disease virus | FMDV antiviral cell-based qHTS | Potency, µM (series often up to 57.9 µM), for the others: at the top dose activity change, negative = inhibition, usual class: inhibitors | actives 1.2% (n = 410,000); calls by dose curve; tested in HEK293T cells; note: read-out not given here; potency is the fitted concentration of half-maximal effect; nearly all actives have a fitted effect of over 45% in size
* marks the source's active call; other numbers are inactive results; i = inactive; ? = inconclusive; / = no result given; [ ] = remark or other dose. Compounds with a hit are over-represented: about 9.3% of the library has one in this group of screens. Unless noted, calls come from the whole dose curve; as a rule, active = well fitted curve in the direction sought with a large enough effect; inconclusive = small, poorly fitted or top-dose-only effect, or another doubt; inactive = no such curve, though single readings can be large; an effect the other way counts as inactive or inconclusive. % is set by controls: 0 for no effect and ±100 for the full control effect.

SMILES	HCV inhibitor	Sm TGR block	HCMV antiviral	VACV mCherry inh	VACV Venus inh	FMDV antiviral
OCCN1CCN(c2cnc(-c3ccsc3)cn2)CC1	/	/	48	-26%	6%	29%
CC(C)N(C(=O)[C@H]1C[C@H](CC(=O)NCCC2=CCCCC2)C(=O)N2CCc3c([nH]c4ccc(Cl)cc34)[C@]12C)C(C)C	-26%	/	-91*	?	16µM*	?
CCCOc1ccc(CNC(=O)Cn2ncc3ccccc32)cc1	-1%	8%	26	-22%	-17%	25%
COC(=O)CCCC1=CC2=C(c3ccccc3)C(=O)C(C)(OC(=O)C3CCCC3)C(=O)C2=CN1CCc1ccccn1 (stereo not given)	?	28µM*	-1	i	-4%	4%
O=C(NNC(=O)C1CC1)c1cccc([N+](=O)[O-])c1	7%	-26%	-15	i	-2%	-6%
O=C(CNc1cccc(S(=O)(=O)N2CCOCC2)c1)Nc1ccc(C(F)(F)F)cc1	?	7%	-11	-12%	-23%	32µM*
CCN1CCN(C(c2ccc(Cl)cc2)c2c(O)cc(C)n(CCOC)c2=O)CC1 (stereo not given)	/	4.5µM*	-5	-3%	-9%	-15%
COc1ccc(S(=O)(=O)N2CCN=C2SCc2cccnc2)cc1	10%	8%	?	?	-16%	-27%
CCn1c(C)nc2cc(C(=O)N/N=C(\C)c3ccccc3O)ccc21	10µM*	14%	4	?	?	36%
Cc1ccc(C)c(NC(=O)c2nc(S(C)(=O)=O)ncc2N(Cc2ccc(C(C)(C)C)cc2)Cc2ccco2)c1	/	?	14	-12%	-5%	-24%
O=C1N=C(c2ccccc2)S/C1=C\c1cccs1	-5%	4µM*	17	i	-8%	45%
COCC(=O)n1nc(NCc2ccc(OC)cc2)nc1NCc1ccc(OC)cc1	11%	11%	10	-20%	-13%	-13%
O=[N+]([O-])c1cc(CN2CCN(c3cccc(C(F)(F)F)c3)CC2)c2cccnc2c1O	4µM*	-27%	-76*	-20%	-23%	-15%
COC(=O)CSCc1nc(-c2ccc(C(=O)OC)cc2)oc1C	/	-1%	-63*	1%	2%	-4%
COc1cc(-c2noc(C)c2C#Cc2ccccn2)cc(OC)c1OC	?	35µM*	-18	-12%	?	-17%
O=C1C(Oc2ccccc2)C(c2ccc3c(c2)OCO3)N1CCc1ccc(F)cc1 (stereo not given)	7%	-1%	-3	-19%	15%	11%
CCCCCCOC(=O)c1ccccc1NC(=O)/C=C/C(=O)O	4%	45µM*	22	/	/	?
N#C/C(=C/c1ccc2c(c1)OCO2)C(=O)NCCc1c[nH]c2ccccc12	-9%	0%	-16	/	/	-7%
CN(c1ccccc1C(=O)NC1CC2CCC1C2)S(=O)(=O)c1ccccc1 (stereo not given)	6%	-12%	?	-17%	0%	-15%
CN(C)C(=O)c1ccc(-c2cc3onc(-c4ccccc4)c3c(=O)n2C)cc1	3.5µM*	/	9	-7%	?	-11%
COc1ccc(NC(=O)c2oc3ccccc3c2NC(=O)c2cc(=O)c3cc(Cl)ccc3o2)cc1	/	-2%	-21	-4%	-7%	-12%
COc1cccc(CNC(=O)[C@H](CC(C)C)NC(=O)N2CCn3c2nc2ccccc23)c1	10%	-4%	16	/	/	-17%
COc1ccc(-n2c(-c3ccc(Br)cc3)c[n+]3c2CCC3)cc1	-7%	9%	-92*	i	-3%	?
CC(=O)NC1=NN(C(C)=O)C2(CCCC2)S1	11%	2%	-18	-6%	-2%	1%
CCC1Sc2ccc(S(=O)(=O)CCC(=O)Nc3cccc(Br)c3)cc2NC1=O (stereo not given)	3%	-3%	2	/	/	?
SMILES	HCV inhibitor	Sm TGR block	HCMV antiviral	VACV mCherry inh	VACV Venus inh	FMDV antiviral
O=C(O)c1ccc2[nH]cc(CCCCN3CC=C(c4ccccc4)CC3)c2c1	/	/	/	/	/	9%
COc1ccccc1C1CCCN1Cc1nc(-c2cc3c(cc2Cl)OCO3)oc1C (stereo not given)	-20%	-3%	-24	?	-1%	-20%
COc1ccccc1CNC(=O)C1CC(c2ccc([N+](=O)[O-])cc2)=NO1 (stereo not given)	-15%	0%	-4	-4%	-11%	0%
O=[N+]([O-])C(/C=C(/Cl)[N+](=O)[O-])=C(N1CCCCC1)N1CCCCC1	17%	25µM*	-24	-5%	-14%	14%
Cc1ccn2c(Nc3ccccc3C)c(-c3ccccn3)nc2c1	4µM*	-4%	-81*	7.9µM*	?	?
CCOc1cc(CN2CCN(c3cccc(C(F)(F)F)c3)CC2)ccc1O	-10%	45µM*	-21	/	/	-6%
CN1C(=O)/C(=C\c2ccccc2F)Sc2ccc(C(=O)NC3CCN(Cc4ccccc4)CC3)cc21	4µM*	-6%	-71*	/	/	?
CC(C)Cn1c(N)c(C(=O)COC(=O)CC23CC4CC(CC(C4)C2)C3)c(=O)n(C)c1=O	6.3µM*	9%	-67*	/	?	13µM*
Cc1c(C(=O)N(Cc2cccc(Cl)c2)Cc2ccco2)oc2ccccc12	/	0%	24	-2%	-6%	-6%
CC(C)c1ccc(Nc2c(-c3ccccn3)nc3ccccn23)cc1	/	-4%	-87*	11µM*	?	?
CCOc1cccc(C2C(C#N)=C(N)Oc3cc(C)oc(=O)c32)c1OCC (stereo not given)	-10%	0%	4	/	-16%	6%
CCN1CCc2c(OCC(=O)N3CCc4ccccc43)cccc2C1=O	/	0%	-17	/	/	/
O=C(Nc1ccc(Cl)cc1)N1CCCN(Cc2ccccc2F)C1	10µM*	-19%	-9	/	/	-18%
O=C(Nc1ccc(NC(=O)c2cccs2)c(Cl)c1)c1cccs1	11µM*	-3%	?	1%	-17%	28%
O=C(NCC(c1ccco1)S(=O)(=O)c1cccs1)c1ccc(Cl)cc1 (stereo not given)	/	14µM*	-14	-12%	-8%	-15%
Cc1ccc(Cn2c(C(=O)O)c(CNCCc3ccco3)c3ccc(C)cc32)cc1	/	-20%	49	14%	-2%	7%
CCCCc1cc(=O)oc2c(CN(C)C)c(O)ccc12	6%	10%	48	-15%	-11%	15%
Cc1ccc(Cl)cc1N1CCN(S(=O)(=O)c2cc3c(cc2C)NC(=O)CO3)CC1	-15%	-4%	?	?	-10%	-24%
CCOC(=O)c1c(S(=O)(=O)N2CCN(c3cccc(C(F)(F)F)c3)CC2)c(C)n(C)c1C	/	1%	18	-12%	-27%	0%
O=S(=O)(c1cccc2ccccc12)N1CCC2CC1c1cc(Cl)ccc12 (stereo not given)	-15%[8.37 µM]	/	-24	?	-2%	-6%

Source: PubChem (National Center for Advancing Translational Sciences (NCATS))
